One test concerns the target Activated CDC42 kinase 1 (Homo sapiens) (UniProt Q07912). Conditions: at 1 µM.
Activated CDC42 kinase 1 (Homo sapiens), sequence (Q07912 whole entry, looked up): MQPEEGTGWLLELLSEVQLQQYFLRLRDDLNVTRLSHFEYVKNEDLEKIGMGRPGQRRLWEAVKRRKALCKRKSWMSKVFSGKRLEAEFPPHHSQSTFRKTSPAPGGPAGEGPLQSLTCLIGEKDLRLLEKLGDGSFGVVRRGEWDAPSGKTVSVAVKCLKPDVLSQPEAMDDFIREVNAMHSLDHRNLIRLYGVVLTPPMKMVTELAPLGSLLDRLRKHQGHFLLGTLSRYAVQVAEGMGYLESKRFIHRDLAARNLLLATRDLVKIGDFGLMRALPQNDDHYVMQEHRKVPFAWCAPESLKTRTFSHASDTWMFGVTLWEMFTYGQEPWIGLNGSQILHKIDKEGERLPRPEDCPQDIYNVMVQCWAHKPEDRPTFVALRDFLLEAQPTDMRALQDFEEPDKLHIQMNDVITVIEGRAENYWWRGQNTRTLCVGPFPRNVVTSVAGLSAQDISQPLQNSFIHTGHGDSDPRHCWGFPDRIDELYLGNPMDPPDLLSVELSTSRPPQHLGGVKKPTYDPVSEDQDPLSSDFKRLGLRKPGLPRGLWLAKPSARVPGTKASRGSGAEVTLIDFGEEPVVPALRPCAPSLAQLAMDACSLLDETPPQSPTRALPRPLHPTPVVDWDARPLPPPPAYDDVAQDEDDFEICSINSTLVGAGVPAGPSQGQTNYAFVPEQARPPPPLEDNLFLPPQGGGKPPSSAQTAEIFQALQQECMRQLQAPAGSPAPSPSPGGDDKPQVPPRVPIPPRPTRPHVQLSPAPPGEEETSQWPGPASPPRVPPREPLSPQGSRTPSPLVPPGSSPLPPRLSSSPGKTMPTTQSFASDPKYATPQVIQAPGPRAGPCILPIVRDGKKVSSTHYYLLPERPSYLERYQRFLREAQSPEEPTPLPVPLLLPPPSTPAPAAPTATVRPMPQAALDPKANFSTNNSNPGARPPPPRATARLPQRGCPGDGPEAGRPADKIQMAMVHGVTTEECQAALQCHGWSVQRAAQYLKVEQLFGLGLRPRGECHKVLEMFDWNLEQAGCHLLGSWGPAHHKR
Turning to `COc1cccc(-n2cnc3c(N/N=C/c4ccncc4)ncnc32)c1`, the inhibition was determined as 3.07%.

As to `Fc1ccc(-c2ncn(C3CCNCC3)c2-c2ccnc(Oc3ccc(F)c(F)c3)n2)cc1`, the inhibition is -0.07%.

With `Cc1ccc(C(=O)NC2CCC2)cc1-c1ccc(C(=O)NCC2CC2)cc1`, the inhibition amounted to 1.08%.

For `C[C@@H](Oc1cc(-n2cnc3ccc(OC4CCN(C)CC4)cc32)sc1C(N)=O)c1ccccc1Cl`, the inhibition worked out at 1.13%.

For the compound `CCS(=O)(=O)c1ccc(OC)c(Nc2ncc(-c3ccccc3Cl)o2)c1`, the inhibition was determined as 3.27%.

On to `CCC(=O)Nc1ccc(C)c(-c2ccc(C(=O)NCC3CC3)cc2)c1`, for which the inhibition was found to be 1.34%.

`O=C(Nc1n[nH]c2cc(-c3cc(F)ccc3F)ccc12)C1CC1`: the inhibition is -0.8%.

Turning to `O=C1NC(=O)C(c2cccc(Cl)c2)=C1Nc1ccc(Cl)c(C(=O)O)c1`, the inhibition stood at 0.5%.

In the case of `CS(=O)(=O)CCNCc1ccc(-c2ccc3ncnc(Nc4ccc(OCc5ccccc5)c(Br)c4)c3c2)o1`, the inhibition came out at 1.61%.

On to `COc1ccc2ncn(-c3cc(O[C@H](C)c4ccccc4Cl)c(C(N)=O)s3)c2c1`, for which the inhibition came to 1.16%.

As to `Cc1ccc(C(=O)NC(C)C)cc1-c1ccc(C(=O)NCC2CC2)cc1`, the inhibition was determined as 0.35%.

With `O=C(Nc1ccc(Oc2ccc3[nH]c(NC(=O)c4ccccc4)nc3c2)cc1)Nc1cc(C(F)(F)F)ccc1F`, the inhibition was 4.59%.

Take `C[C@@H](Oc1cc(-n2cnc3ccc(OCC4CCN(C)CC4)cc32)sc1C(N)=O)c1ccccc1Cl`: the inhibition turned out to be 19.8%.

Take `COc1ccc2cc(-c3c(-c4ccncc4)nc(-c4ccc([S+](C)[O-])cc4C)n3C)ccc2c1` (stereo not drawn): the inhibition came out at 0.9%.

Consider `CCc1ccc(Oc2nccc(-c3c(-c4ccc(F)cc4)ncn3C3CCNCC3)n2)cc1`, for which the inhibition is 2.2%.

On to `O=C(NCC1CC1)c1ccc(-c2cccc(C(=O)NC3CC3)c2)cc1`, for which the inhibition amounted to 1.39%.

As to `CS(=O)(=O)CCNCc1cc(-c2cc3c(Nc4ccc(OCc5cccc(F)c5)c(Cl)c4)ncnc3s2)cs1`, the inhibition turned out to be 5.79%.

Take `Fc1ccc(-c2ncn(C3CCNCC3)c2-c2ccnc(Oc3ccc4c(c3)OCO4)n2)cc1`: the inhibition came to 1.77%.

Take `NS(=O)(=O)c1ccc(N/N=C2\C(=O)Nc3ccc(C(=O)NCCCn4ccnc4)cc32)cc1`: the inhibition was 3.98%.

For the compound `NC(=O)Cc1ccccc1Oc1nccc(-c2c(-c3ccc(F)cc3)ncn2C2CCNCC2)n1`, the inhibition is 2.74%.

With `COc1cccc(/C=N/Nc2ncnc3c2cnn3-c2cccc(OC)c2)c1`, the inhibition amounted to 3.32%.

Take `COc1ccc(-c2ccc3c(NC(=O)C4CC4)n[nH]c3n2)cc1`: the inhibition was 1.42%.

Consider `Fc1ccc(-c2ncn(CCCN3CCOCC3)c2-c2ccncc2)cc1`, for which the inhibition is -1.72%.

`Fc1ccc(-c2c(-c3ccncc3)nc3n2CCS3)cc1`: the inhibition was 1.01%.

Regarding `CN(C)c1ccc2c(c1)/C(=C/Nc1ccc(S(N)(=O)=O)cc1)C(=O)N2`, the inhibition was 1.79%.

Turning to `c1ccc(-c2n[nH]cc2-c2ccnc(-c3ccc(OCCN4CCOCC4)cc3)c2)nc1`, the inhibition turned out to be 5.14%.

On to `COC(=O)Nc1nc2ccc(Sc3ccc(NC(=O)Nc4cc(C(F)(F)F)ccc4F)cc3)cc2[nH]1`, for which the inhibition was 1.64%.

`COc1cc(Nc2ncc(-c3ccccc3)o2)cc(OC)c1OC`: the inhibition came to 0.48%.

On to `Fc1ccc(-c2nc3n(c2-c2ccncc2)CCS3)cc1`, for which the inhibition is 0.1%.

As to `C#Cc1cccc(Nc2ncnc3ccc(OCCCCNCCS(C)(=O)=O)cc23)c1`, the inhibition is 7.01%.

Turning to `COc1ccc(C2=C(N3CCc4ccccc43)C(=O)NC2=O)cc1`, the inhibition came out at 2.14%.

On to `COc1cc(N2CCN(C(C)C)CC2)ccc1Nc1nc(Nc2ccc(F)cc2C(=O)NC[C@@H](O)CO)c2cc[nH]c2n1`, for which the inhibition is 9.35%.

On to `Fc1ccc(-c2ncn(C3CCNCC3)c2-c2ccnc(Oc3ccc(Oc4ccccc4)cc3)n2)cc1`, for which the inhibition was 1.8%.

Turning to `CCc1cccc(CC)c1/C=C/c1cncc(C(=O)NC)c1`, the inhibition turned out to be 2.37%.

The target of a further test is High affinity nerve growth factor receptor (Homo sapiens) (UniProt P04629). To be noted: at 0.1 µM.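 Note: each value is a mean of replicate percent inhibition readings against TRKA kinase.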
High affinity nerve growth factor receptor (Homo sapiens), sequence (P04629 33-796 limits assumed): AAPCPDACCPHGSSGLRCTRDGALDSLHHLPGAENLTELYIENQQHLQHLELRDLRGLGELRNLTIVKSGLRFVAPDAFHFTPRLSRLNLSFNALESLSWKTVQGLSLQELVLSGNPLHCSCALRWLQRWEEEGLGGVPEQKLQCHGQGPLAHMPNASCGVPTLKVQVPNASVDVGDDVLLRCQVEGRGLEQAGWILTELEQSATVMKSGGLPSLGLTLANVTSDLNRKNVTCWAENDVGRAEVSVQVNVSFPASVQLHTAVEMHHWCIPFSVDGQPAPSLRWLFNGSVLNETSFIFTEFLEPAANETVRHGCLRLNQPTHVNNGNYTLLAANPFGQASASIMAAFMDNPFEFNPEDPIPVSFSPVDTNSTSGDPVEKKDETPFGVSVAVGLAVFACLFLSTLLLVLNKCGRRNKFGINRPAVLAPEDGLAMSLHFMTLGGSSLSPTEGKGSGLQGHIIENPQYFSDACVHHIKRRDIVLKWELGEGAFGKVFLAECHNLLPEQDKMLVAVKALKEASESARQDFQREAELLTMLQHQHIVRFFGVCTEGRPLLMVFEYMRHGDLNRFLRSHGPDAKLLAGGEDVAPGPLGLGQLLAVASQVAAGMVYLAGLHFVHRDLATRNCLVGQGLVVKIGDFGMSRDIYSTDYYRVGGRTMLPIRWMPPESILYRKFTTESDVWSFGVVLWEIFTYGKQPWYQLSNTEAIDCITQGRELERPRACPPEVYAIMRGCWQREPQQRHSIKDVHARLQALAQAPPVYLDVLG
Consider `COc1cccc(-n2cnc3c(N/N=C/c4ccncc4)ncnc32)c1`, for which the inhibition is -1.67%.

Consider `Fc1ccc(-c2ncn(C3CCNCC3)c2-c2ccnc(Oc3ccc(F)c(F)c3)n2)cc1`, for which the inhibition stood at 2.3%.

For `Cc1ccc(C(=O)NC2CCC2)cc1-c1ccc(C(=O)NCC2CC2)cc1`, the inhibition was -0.6%.

With `C[C@@H](Oc1cc(-n2cnc3ccc(OC4CCN(C)CC4)cc32)sc1C(N)=O)c1ccccc1Cl`, the inhibition came to 2.29%.

Take `CCS(=O)(=O)c1ccc(OC)c(Nc2ncc(-c3ccccc3Cl)o2)c1`: the inhibition turned out to be 2.9%.

`CCC(=O)Nc1ccc(C)c(-c2ccc(C(=O)NCC3CC3)cc2)c1`: the inhibition was 2%.

As to `O=C(Nc1n[nH]c2cc(-c3cc(F)ccc3F)ccc12)C1CC1`, the inhibition stood at 3.75%.

In the case of `O=C1NC(=O)C(c2cccc(Cl)c2)=C1Nc1ccc(Cl)c(C(=O)O)c1`, the inhibition was found to be 0.94%.

On to `CS(=O)(=O)CCNCc1ccc(-c2ccc3ncnc(Nc4ccc(OCc5ccccc5)c(Br)c4)c3c2)o1`, for which the inhibition came to 1.4%.

For the compound `COc1ccc2ncn(-c3cc(O[C@H](C)c4ccccc4Cl)c(C(N)=O)s3)c2c1`, the inhibition was found to be 8.17%.

As for `Cc1ccc(C(=O)NC(C)C)cc1-c1ccc(C(=O)NCC2CC2)cc1`, the inhibition was -0.37%.

With `O=C(Nc1ccc(Oc2ccc3[nH]c(NC(=O)c4ccccc4)nc3c2)cc1)Nc1cc(C(F)(F)F)ccc1F`, the inhibition turned out to be 5.99%.

In the case of `C[C@@H](Oc1cc(-n2cnc3ccc(OCC4CCN(C)CC4)cc32)sc1C(N)=O)c1ccccc1Cl`, the inhibition was determined as 1.86%.

On to `COc1ccc2cc(-c3c(-c4ccncc4)nc(-c4ccc([S+](C)[O-])cc4C)n3C)ccc2c1` (stereo not drawn), for which the inhibition stood at 0.64%.

As to `CCc1ccc(Oc2nccc(-c3c(-c4ccc(F)cc4)ncn3C3CCNCC3)n2)cc1`, the inhibition amounted to 4.16%.

For `O=C(NCC1CC1)c1ccc(-c2cccc(C(=O)NC3CC3)c2)cc1`, the inhibition turned out to be 4.07%.

In the case of `CS(=O)(=O)CCNCc1cc(-c2cc3c(Nc4ccc(OCc5cccc(F)c5)c(Cl)c4)ncnc3s2)cs1`, the inhibition was 2.34%.

With `Fc1ccc(-c2ncn(C3CCNCC3)c2-c2ccnc(Oc3ccc4c(c3)OCO4)n2)cc1`, the inhibition was determined as 1.21%.

Turning to `NS(=O)(=O)c1ccc(N/N=C2\C(=O)Nc3ccc(C(=O)NCCCn4ccnc4)cc32)cc1`, the inhibition was determined as 2.34%.

Take `NC(=O)Cc1ccccc1Oc1nccc(-c2c(-c3ccc(F)cc3)ncn2C2CCNCC2)n1`: the inhibition is -0.18%.

`COc1cccc(/C=N/Nc2ncnc3c2cnn3-c2cccc(OC)c2)c1`: the inhibition is 1.54%.

As for `COc1ccc(-c2ccc3c(NC(=O)C4CC4)n[nH]c3n2)cc1`, the inhibition is -0.67%.

`Fc1ccc(-c2ncn(CCCN3CCOCC3)c2-c2ccncc2)cc1`: the inhibition was -2.6%.

Consider `Fc1ccc(-c2c(-c3ccncc3)nc3n2CCS3)cc1`, for which the inhibition was determined as 3.03%.

With `CN(C)c1ccc2c(c1)/C(=C/Nc1ccc(S(N)(=O)=O)cc1)C(=O)N2`, the inhibition amounted to 6.93%.

With `c1ccc(-c2n[nH]cc2-c2ccnc(-c3ccc(OCCN4CCOCC4)cc3)c2)nc1`, the inhibition was -3.86%.

For `COC(=O)Nc1nc2ccc(Sc3ccc(NC(=O)Nc4cc(C(F)(F)F)ccc4F)cc3)cc2[nH]1`, the inhibition stood at 62.7%.

`COc1cc(Nc2ncc(-c3ccccc3)o2)cc(OC)c1OC`: the inhibition is 3.35%.

On to `Fc1ccc(-c2nc3n(c2-c2ccncc2)CCS3)cc1`, for which the inhibition was 2.38%.

`C#Cc1cccc(Nc2ncnc3ccc(OCCCCNCCS(C)(=O)=O)cc23)c1`: the inhibition is 2.95%.

With `COc1ccc(C2=C(N3CCc4ccccc43)C(=O)NC2=O)cc1`, the inhibition was found to be 5.01%.

On to `COc1cc(N2CCN(C(C)C)CC2)ccc1Nc1nc(Nc2ccc(F)cc2C(=O)NC[C@@H](O)CO)c2cc[nH]c2n1`, for which the inhibition is 3.81%.

For `Fc1ccc(-c2ncn(C3CCNCC3)c2-c2ccnc(Oc3ccc(Oc4ccccc4)cc3)n2)cc1`, the inhibition worked out at 3.4%.

For `CCc1cccc(CC)c1/C=C/c1cncc(C(=O)NC)c1`, the inhibition stood at 1.94%.

A word on the inhibition: it is the drop in the measured response relative to a control, in per cent.

The values are drawn from ChEMBL document CHEMBL1961873, “Compounds: GSK PKIS; Assays: Nanosyn kinase panel” (2012).
